Measured values from the supplement of paper PMC10849652.
The full data set covers some 7,900 targets. This sample favours those with a hit. About 0.6% of all pairs of compound and target were hits.

Each target was assayed with COC(=O)N[C@@H](C)CNc1nccc(-c2cn(C(C)C)nc2-c2cc(Cl)cc(NS(C)(=O)=O)c2F)n1 [encorafenib] (assay: log2 fold change, soluble protein after heating vs DMSO (PISA); higher = thermal stabilisation; K562 cells, 10 uM, 30 min; active = over 0.2 and 3.5 SD of the protein, either way, in both replicates (recomputed)).
Procedure, shortened: (§1)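 K562 cells at 2×10^6 cells/mL were treated for 30 min with 10 μM compound, and aliquots were heated for 3 min over 48°C-58°C before pooling. Extraction used PBS with 0.5% NP-40 at 4°C, and soluble protein was the supernatant after 21,000xg for 90 min, measured by TMTpro 16plex LC-MS/MS with channel sums equalised. Thermal stability values, relative to control samples and from duplicates, are log2 fold changes.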

Sequence of UniProt Q8NC54 (Q8NC54 whole entry, looked up): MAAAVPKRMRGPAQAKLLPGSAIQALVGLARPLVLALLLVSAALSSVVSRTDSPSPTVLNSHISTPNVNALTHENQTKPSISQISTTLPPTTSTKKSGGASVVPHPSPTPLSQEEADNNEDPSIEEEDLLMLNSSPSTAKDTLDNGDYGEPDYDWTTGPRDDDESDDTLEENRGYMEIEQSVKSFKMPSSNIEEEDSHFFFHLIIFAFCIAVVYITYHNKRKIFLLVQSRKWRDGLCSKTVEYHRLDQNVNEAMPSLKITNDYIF
Sequence of UniProt O14733 (O14733 whole entry, looked up): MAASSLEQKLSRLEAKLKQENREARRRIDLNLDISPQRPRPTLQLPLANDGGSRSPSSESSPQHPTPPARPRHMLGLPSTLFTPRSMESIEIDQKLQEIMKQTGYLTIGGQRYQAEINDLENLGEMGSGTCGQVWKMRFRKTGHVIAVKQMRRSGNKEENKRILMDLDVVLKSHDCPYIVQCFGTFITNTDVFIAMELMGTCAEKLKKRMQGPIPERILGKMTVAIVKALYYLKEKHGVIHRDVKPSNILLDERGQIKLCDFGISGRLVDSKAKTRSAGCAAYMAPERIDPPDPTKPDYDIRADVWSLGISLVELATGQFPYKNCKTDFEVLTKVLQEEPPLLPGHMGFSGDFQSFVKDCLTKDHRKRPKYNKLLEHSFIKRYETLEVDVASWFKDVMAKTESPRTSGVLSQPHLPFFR
Sequence of UniProt P45984 (P45984 whole entry, looked up): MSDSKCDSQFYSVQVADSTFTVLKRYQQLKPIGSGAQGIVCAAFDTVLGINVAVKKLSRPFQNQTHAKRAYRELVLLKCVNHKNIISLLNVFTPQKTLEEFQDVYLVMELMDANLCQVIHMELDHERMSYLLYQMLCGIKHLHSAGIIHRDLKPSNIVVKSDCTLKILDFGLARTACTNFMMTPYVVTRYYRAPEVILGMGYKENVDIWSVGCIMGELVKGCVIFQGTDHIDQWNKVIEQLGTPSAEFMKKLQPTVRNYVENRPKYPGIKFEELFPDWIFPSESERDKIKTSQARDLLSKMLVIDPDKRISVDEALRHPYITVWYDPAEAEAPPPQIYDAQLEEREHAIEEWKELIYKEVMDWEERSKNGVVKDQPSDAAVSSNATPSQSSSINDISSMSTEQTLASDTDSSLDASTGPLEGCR
Sequence of UniProt Q9C0E8 (Q9C0E8 whole entry, looked up): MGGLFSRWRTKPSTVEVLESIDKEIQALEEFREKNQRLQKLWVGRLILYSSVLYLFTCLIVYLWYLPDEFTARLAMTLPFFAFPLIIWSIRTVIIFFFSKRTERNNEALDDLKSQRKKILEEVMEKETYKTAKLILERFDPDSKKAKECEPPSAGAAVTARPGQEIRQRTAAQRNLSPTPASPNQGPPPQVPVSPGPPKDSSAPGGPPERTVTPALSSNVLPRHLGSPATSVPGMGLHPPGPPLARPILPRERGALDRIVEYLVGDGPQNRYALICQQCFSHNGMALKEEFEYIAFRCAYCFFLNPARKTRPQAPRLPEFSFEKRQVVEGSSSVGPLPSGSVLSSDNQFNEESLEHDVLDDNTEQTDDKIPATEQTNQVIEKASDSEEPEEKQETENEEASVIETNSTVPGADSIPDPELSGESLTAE
Sequence of UniProt Q96GA3 (Q96GA3 whole entry, looked up): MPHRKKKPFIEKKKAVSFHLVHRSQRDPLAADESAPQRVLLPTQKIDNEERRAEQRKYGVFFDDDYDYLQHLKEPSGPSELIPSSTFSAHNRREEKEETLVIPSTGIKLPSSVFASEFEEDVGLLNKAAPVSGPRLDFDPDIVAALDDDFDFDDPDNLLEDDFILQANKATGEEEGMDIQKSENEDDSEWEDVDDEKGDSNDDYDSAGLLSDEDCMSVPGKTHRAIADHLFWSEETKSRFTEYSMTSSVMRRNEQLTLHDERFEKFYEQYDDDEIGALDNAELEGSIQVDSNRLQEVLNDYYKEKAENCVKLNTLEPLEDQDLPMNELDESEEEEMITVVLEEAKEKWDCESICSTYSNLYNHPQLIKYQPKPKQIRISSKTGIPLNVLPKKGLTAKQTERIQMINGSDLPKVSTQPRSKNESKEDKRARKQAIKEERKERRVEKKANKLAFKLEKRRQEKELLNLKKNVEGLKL
Sequence of UniProt P48449 (P48449 whole entry, looked up): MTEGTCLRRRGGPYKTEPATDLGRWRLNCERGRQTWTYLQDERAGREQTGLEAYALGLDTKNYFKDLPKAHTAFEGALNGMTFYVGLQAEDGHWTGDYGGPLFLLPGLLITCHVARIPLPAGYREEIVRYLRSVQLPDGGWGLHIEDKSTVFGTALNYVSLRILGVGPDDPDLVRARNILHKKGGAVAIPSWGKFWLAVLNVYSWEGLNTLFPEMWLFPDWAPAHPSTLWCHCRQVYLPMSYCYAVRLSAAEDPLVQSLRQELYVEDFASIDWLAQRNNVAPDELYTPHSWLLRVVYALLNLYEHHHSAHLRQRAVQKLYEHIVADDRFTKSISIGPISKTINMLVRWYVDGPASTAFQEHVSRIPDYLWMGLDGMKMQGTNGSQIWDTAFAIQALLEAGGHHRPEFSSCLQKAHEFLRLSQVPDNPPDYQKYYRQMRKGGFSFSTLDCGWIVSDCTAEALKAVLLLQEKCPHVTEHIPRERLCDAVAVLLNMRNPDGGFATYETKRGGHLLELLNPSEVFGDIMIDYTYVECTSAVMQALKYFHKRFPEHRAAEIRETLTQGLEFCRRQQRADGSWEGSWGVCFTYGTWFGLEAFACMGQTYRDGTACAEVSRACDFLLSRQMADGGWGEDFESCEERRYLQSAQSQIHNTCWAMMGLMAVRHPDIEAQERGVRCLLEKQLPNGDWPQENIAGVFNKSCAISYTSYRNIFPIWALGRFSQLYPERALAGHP
Sequence of UniProt Q9Y496 (Q9Y496 whole entry, looked up): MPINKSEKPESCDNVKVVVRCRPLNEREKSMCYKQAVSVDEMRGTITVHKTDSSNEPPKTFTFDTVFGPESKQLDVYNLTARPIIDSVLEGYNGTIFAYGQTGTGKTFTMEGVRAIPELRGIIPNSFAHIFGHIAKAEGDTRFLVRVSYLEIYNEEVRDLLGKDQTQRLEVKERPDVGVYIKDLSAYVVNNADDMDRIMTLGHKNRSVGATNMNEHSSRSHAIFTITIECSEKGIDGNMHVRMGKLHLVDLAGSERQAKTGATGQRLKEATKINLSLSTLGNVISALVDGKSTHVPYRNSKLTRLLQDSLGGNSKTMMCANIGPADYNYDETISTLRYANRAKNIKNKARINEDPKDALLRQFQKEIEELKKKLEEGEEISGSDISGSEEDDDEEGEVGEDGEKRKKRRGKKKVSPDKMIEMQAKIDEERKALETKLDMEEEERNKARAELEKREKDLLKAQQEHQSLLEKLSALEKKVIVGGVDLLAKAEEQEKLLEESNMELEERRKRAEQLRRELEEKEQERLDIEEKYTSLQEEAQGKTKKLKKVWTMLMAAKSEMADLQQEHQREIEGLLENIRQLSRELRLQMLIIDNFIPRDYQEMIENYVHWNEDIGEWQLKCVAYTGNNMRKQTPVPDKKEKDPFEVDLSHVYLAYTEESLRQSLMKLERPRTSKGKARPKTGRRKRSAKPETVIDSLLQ
Sequence of UniProt Q96A72 (Q96A72 whole entry, looked up): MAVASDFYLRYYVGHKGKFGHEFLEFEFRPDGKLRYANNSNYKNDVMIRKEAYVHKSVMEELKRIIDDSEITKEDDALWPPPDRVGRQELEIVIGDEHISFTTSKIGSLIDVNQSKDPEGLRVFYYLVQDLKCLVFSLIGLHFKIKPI
Sequence of UniProt O94889 (O94889 whole entry, looked up): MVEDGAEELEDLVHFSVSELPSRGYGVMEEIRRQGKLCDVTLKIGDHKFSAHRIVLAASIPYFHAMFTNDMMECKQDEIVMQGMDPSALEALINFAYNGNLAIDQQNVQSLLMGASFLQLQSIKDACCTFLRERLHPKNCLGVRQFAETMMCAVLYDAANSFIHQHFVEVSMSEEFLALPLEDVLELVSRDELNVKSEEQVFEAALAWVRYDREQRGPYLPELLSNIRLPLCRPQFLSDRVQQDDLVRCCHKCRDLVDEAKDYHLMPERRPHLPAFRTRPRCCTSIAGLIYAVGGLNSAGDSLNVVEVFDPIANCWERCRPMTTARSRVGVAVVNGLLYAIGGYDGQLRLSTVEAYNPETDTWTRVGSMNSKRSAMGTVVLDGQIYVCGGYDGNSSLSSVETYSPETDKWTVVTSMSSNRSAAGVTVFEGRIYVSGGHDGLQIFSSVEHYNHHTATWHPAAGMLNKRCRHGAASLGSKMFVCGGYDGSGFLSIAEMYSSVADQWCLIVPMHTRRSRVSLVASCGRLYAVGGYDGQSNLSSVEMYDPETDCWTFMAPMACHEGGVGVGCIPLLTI
Sequence of UniProt Q9H6V9 (Q9H6V9 whole entry, looked up): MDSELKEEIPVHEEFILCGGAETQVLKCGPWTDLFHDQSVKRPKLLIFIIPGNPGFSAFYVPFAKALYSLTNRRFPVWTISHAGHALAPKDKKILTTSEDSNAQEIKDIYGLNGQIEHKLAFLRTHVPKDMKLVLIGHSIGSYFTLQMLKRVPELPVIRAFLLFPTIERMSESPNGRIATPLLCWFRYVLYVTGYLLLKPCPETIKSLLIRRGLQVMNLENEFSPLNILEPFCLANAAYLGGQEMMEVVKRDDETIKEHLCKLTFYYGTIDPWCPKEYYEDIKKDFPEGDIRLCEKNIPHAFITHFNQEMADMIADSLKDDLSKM
Sequence of UniProt Q9UBF1 (Q9UBF1 whole entry, looked up): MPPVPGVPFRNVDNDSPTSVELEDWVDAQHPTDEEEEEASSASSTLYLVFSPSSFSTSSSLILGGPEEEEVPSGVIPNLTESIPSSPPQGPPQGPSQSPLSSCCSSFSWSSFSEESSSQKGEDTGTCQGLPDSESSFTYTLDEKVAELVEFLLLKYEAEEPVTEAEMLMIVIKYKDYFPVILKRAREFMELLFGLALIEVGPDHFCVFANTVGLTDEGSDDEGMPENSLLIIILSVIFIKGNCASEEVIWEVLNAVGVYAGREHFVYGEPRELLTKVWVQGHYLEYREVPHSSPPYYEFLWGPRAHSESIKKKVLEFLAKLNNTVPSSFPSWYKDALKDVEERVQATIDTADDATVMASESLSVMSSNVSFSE

log2 fold change, inactive:
KDM3B (UniProt Q7LBC6) 0.054, MAP2K7 isoform 4 (UniProt O14733) 0.013, MIEF1 (UniProt L0R8F8) 0.008, MARCKSL1 (UniProt P49006) -0.04, MEPCE (UniProt Q7L2J0) 0.067, MCUR1 (UniProt Q96AQ8) -0.009, MED1 (UniProt Q15648) 0.009, LNPEP (UniProt Q9UIQ6) -0.008, IPO7 (UniProt O95373) 0.052, LMNB1 (UniProt P20700) 0.016, MAGEC2 (UniProt Q9UBF1) 0.079, KDELR2 (UniProt P33947) -0.005, INTS7 (UniProt Q9NVH2) 0.036, LMBRD2 (UniProt Q68DH5) 0.021, INPP5B (UniProt P32019) -0.151, IRF2BPL (UniProt Q9H1B7) -0.06, KIF3A (UniProt Q9Y496) 0.003, LNPK (UniProt Q9C0E8) -0.013, LEO1 (UniProt Q8WVC0) -0.033, MCU (UniProt Q8NE86) -0.017, MAP1LC3B2 (UniProt A6NCE7) 0.032, MAST4 (UniProt O15021) 0.042, ILK (UniProt Q13418) 0.03, LARP7 isoform 3 (UniProt Q4G0J3) 0.034, LDAH isoform 2 (UniProt Q9H6V9) 0.04, MFN2 (UniProt O95140) -0.006, MAGOHB (UniProt Q96A72) 0.019, LMNB2 (UniProt Q03252) -0.009, LTV1 (UniProt Q96GA3) 0.109, KLHL18 (UniProt O94889) 0.019, MFSD5 isoform 2 (UniProt Q6N075) -0.022, MEAK7 (UniProt Q6P9B6) 0.02, MCCC2 (UniProt Q9HCC0) -0.033, ITIH4 (UniProt Q14624) -0.001, KNTC1 (UniProt P50748) 0.077, MFGE8 (UniProt Q08431) 0.037, KCT2 (UniProt Q8NC54) 0.063, MAPK9 (UniProt P45984) 0.018, LSS (UniProt P48449) 0.118

These targets were tested with COC(=O)[C@H](CCSC)NC(=O)C1=C(C=C(C=C1)NC[C@H](CS)N)C2=CC=CC=C2 in the same assay as above.
Procedure, shortened: as §1

log2 fold change, inactive:
KDM3B (UniProt Q7LBC6) -0.029, MAP2K7 isoform 4 (UniProt O14733) -0.01, MIEF1 (UniProt L0R8F8) 0.015, MARCKSL1 (UniProt P49006) -0.008, MEPCE (UniProt Q7L2J0) -0.077, MCUR1 (UniProt Q96AQ8) -0.028, MED1 (UniProt Q15648) 0.033, LNPEP (UniProt Q9UIQ6) 0.012, IPO7 (UniProt O95373) -0.015, LMNB1 (UniProt P20700) 0.032, MAGEC2 (UniProt Q9UBF1) 0.003, KDELR2 (UniProt P33947) 0.023, INTS7 (UniProt Q9NVH2) -0.019, LMBRD2 (UniProt Q68DH5) -0.021, INPP5B (UniProt P32019) 0.141, IRF2BPL (UniProt Q9H1B7) -0.027, KIF3A (UniProt Q9Y496) 0.005, LNPK (UniProt Q9C0E8) 0.039, LEO1 (UniProt Q8WVC0) -0.082, MCU (UniProt Q8NE86) -0.032, MAP1LC3B2 (UniProt A6NCE7) -0.048, MAST4 (UniProt O15021) -0.017, ILK (UniProt Q13418) 0.06, LARP7 isoform 3 (UniProt Q4G0J3) -0.019, LDAH isoform 2 (UniProt Q9H6V9) -0.063, MFN2 (UniProt O95140) -0.026, MAGOHB (UniProt Q96A72) -0.071, LMNB2 (UniProt Q03252) 0.049, LTV1 (UniProt Q96GA3) -0.061, KLHL18 (UniProt O94889) -0.05, MFSD5 isoform 2 (UniProt Q6N075) 0.012, MEAK7 (UniProt Q6P9B6) 0.088, MCCC2 (UniProt Q9HCC0) -0.003, ITIH4 (UniProt Q14624) -0.009, KNTC1 (UniProt P50748) -0.041, MFGE8 (UniProt Q08431) -0.023, KCT2 (UniProt Q8NC54) -0.036, MAPK9 (UniProt P45984) 0.029, LSS (UniProt P48449) 0.074
